Data from PubChem BioAssay.
A number with no mark means an inactive call. For some of these results: Measured potencies and affinities stand elsewhere. Activity calls are given as the source filed them. Unless noted, how the calls were made is not given here.

Tests used:
[1] = antimalarial activity against Dd2 strain (AID 2302;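 active means growth inhibition above 50% at the single 2 µM test dose, taken to imply half-maximal potency below 2 µM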;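 further: 0% = DMSO untreated growth and 100% = chloroquine plus artemisinin killed control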); conditions: P. falciparum Dd2 in RBCs, LDH growth readout, 72 h; at 2 µM; active compounds read high
[2] = HepG2 cytotoxicity, primary screen, cytotoxicity control for P. falciparum antimalarial project, cell-based, ATP luminescence (AID 2303;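 active means inhibition above 50%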;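 further: 0% = DMSO wells and 100% = digitonin-killed cells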); conditions: HepG2 viability, 24-48 h, at 10 µM, active compounds read high
[3] = target: L-lactate dehydrogenase (Plasmodium falciparum (isolate CDC / Honduras)) (UniProt Q27743); experiment: PfLDH activity inhibition – cell lysate, 3D7 strain, counter-screen for P. falciparum growth inhibition project (AID 2304);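 further: 0% = vehicle and 100% = reference inhibitor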; conditions: P. falciparum 3D7 crude extract, LDH APAD/NBT absorbance; at 2 µM; active compounds read high
[4] = inhibition of 3D7 malaria parasite growth – strain 3D7 (AID 2306);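 further: 0% = DMSO wells and 100% = chloroquine plus artemisinin control wells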; conditions: P. falciparum 3D7 erythrocytic growth, LDH absorbance, 72 h; at 2 µM; active compounds read high
[5] = target: Calcium-dependent protein kinase 1 (Plasmodium falciparum (isolate 3D7)) (UniProt P62344); experiment: PfCDPK1 kinase inhibitors, biochemical, TCAMS library (AID 1159585; cut-off not given, nearly all actives have IC50 up to about 0.98 µM;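 further: inhibitors leave more ATP so luminescence rises with inhibition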); conditions: recombinant PfCDPK1, Kinase-Glo ATP depletion luminescence
[6] = target: Plasmodium falciparum protein kinase 6 (PK6, PF3D7_1337100) (UniProt Q8IDW1); experiment: PfPK6 kinase inhibitors, biochemical, TCAMS library (AID 1159586); conditions: recombinant PfPK6, Kinase-Glo ATP depletion luminescence
[7] = target: Protein kinase 7 (PK7), Plasmodium falciparum 3D7 (PF3D7_0213400) (UniProt Q7YTF7); experiment: inhibition of Plasmodium PK7 catalytic activity – biochemical, TCAMS antimalarial set, Kinase-Glo luminescence (AID 1159587); conditions: recombinant PfPK7, Kinase-Glo ATP depletion luminescence
[8] = target: Calcium-dependent protein kinase 4 (Plasmodium falciparum (isolate 3D7)) (UniProt Q8IBS5); experiment: PfCDPK4 kinase inhibitors, biochemical, TCAMS library (AID 1159588; cut-off not given, nearly all actives have IC50 up to about 0.91 µM); conditions: recombinant PfCDPK4, Kinase-Glo ATP depletion luminescence
Chain of Calcium-dependent protein kinase 4 (Plasmodium falciparum (isolate 3D7)) (Q8IBS5 whole entry, looked up): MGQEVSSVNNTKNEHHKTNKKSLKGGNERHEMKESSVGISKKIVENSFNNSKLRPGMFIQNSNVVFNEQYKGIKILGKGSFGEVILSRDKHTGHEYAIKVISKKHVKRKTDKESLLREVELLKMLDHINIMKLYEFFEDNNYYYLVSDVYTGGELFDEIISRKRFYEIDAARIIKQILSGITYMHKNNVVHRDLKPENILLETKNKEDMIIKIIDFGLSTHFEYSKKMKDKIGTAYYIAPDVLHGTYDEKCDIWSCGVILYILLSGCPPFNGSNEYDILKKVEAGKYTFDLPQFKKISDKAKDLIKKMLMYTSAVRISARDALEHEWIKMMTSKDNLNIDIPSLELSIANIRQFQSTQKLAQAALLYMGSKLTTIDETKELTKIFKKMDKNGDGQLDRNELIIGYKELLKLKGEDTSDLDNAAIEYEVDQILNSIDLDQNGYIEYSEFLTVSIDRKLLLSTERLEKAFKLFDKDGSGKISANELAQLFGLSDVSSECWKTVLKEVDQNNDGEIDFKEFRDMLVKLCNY

Chain of Plasmodium falciparum protein kinase 6 (PK6, PF3D7_1337100) (Q8IDW1 1-305): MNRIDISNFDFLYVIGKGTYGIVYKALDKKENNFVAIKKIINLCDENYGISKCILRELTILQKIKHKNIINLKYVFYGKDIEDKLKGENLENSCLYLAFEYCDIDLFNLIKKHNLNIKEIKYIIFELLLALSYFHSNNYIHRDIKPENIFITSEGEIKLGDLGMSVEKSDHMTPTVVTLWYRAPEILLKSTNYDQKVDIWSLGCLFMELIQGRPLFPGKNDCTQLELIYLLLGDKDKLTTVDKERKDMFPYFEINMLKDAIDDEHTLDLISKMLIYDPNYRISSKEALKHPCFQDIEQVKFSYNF
Chain of L-lactate dehydrogenase (Plasmodium falciparum (isolate CDC / Honduras)) (Q27743 whole entry, looked up): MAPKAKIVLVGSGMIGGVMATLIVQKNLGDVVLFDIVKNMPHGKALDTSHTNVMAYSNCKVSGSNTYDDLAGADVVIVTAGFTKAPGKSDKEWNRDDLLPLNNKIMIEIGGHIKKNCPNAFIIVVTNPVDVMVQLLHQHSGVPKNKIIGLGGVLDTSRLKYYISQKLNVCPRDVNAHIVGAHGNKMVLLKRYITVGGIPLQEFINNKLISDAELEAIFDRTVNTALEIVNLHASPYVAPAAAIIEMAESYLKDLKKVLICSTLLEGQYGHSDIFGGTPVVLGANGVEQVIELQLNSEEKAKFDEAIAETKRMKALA
Chain of Calcium-dependent protein kinase 1 (Plasmodium falciparum (isolate 3D7)) (P62344 whole entry, looked up): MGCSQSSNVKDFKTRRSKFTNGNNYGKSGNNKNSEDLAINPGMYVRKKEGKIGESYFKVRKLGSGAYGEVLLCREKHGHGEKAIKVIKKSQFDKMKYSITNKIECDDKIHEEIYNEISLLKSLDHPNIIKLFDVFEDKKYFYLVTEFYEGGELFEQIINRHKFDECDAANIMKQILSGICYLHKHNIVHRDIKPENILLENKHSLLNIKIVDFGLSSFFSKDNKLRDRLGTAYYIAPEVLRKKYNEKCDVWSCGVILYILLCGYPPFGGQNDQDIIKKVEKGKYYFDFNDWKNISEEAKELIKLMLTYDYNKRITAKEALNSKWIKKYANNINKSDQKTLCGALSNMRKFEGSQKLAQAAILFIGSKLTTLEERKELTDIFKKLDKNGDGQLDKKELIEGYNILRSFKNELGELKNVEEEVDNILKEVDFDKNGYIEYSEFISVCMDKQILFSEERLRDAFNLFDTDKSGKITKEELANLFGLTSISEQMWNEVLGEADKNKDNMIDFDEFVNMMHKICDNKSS
Chain of Protein kinase 7 (PK7), Plasmodium falciparum 3D7 (PF3D7_0213400) (Q7YTF7 1-343): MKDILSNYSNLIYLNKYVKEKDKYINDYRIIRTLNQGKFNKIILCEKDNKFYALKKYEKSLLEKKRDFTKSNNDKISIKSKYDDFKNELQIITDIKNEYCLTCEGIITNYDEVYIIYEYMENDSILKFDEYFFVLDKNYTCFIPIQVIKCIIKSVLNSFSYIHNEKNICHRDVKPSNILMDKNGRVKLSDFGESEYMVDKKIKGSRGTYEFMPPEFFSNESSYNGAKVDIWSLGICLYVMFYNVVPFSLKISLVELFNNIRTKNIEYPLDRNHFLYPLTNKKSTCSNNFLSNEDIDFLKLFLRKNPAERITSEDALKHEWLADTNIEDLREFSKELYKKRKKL

Structure (SMILES)	growth inhibition [1]	inhibition [2]	inhibition [3] [%]	growth inhibition [4]	outcome [5]	outcome [6]	outcome [7]	outcome [8]
Cc1[nH]c2c(C)cccc2c1C1CCN(CCC2CCN(C(=O)/C=C/c3ccc(Cl)c(Cl)c3)CC2)CC1	79% (active)	67% (active)	-1	100% (active)	inactive	inactive	inactive	inactive
O=C1C2C(C(=O)N1c1ccccc1)[C@H]1S[C@@H]2c2c1ccc1ccccc21 (stereo not given in full)	7%	-5%	-1	96% (active)	inactive	inactive	inactive	inactive
NC1=NC(=O)C(=Cc2cn(-c3ccccc3)nc2-c2cccc(S(=O)(=O)N3CCCC3)c2)S1	68% (active)	-4%	3	85% (active)	inactive	inactive	inactive	inactive
CCNc1cc(C(=O)N[C@@H](Cc2ccccc2)[C@H](O)CNC2CCC(C)(C)CC2)cc(N2CCCCS2(=O)=O)c1	71% (active)	1%	3	98% (active)	inactive	inactive	inactive	inactive
CN(Cc1ccccc1)C1CCCN(c2cc(NC(=O)c3ccc(F)cc3)ccn2)C1 (stereo not given)	95% (active)	7%	0	93% (active)	inactive	inactive	inactive	inactive
c1cc(CNC2CCCC2)cc(-c2ccc(CNc3ccc4ncccc4c3)cc2)c1	24%	32%	-9	98% (active)	inactive	inactive	inactive	inactive
Cc1ccc(CNC(=O)[C@H](Cc2ccccc2)Nc2cc(C)nc(NCCc3ccc(F)cc3)n2)cc1	22%	10%	-3	98% (active)	inactive	inactive	inactive	inactive
CCCCNC[C@@H](O)[C@H](Cc1ccccc1)NC(=O)c1cc(NCC)cc(N2CCCCS2(=O)=O)c1	98% (active)	11%	2	99% (active)	inactive	inactive	inactive	inactive
O=c1ccc2ccc(F)c3c2n1CC3CN1CCC(NCc2cccc(-c3cccs3)c2)CC1 (stereo not given)	75% (active)	17%	0	100% (active)	inactive	inactive	inactive	inactive
CN(C)Cc1c(O)ccc2[nH]c(-c3ccc(F)cc3F)nc12	17%	4%	-2	99% (active)	inactive	inactive	inactive	inactive
Cc1cc(C)c(NC(=O)N[C@H]2CCN(CCCCCNC(=O)/C=C/c3ccc(Cl)c(Cl)c3)C2)c(C)c1	3%	12%	-4	91% (active)	inactive	inactive	inactive	inactive
CCN(C(=O)NC)[C@@H]1c2cc(C#N)ccc2OC(C)(C)[C@H]1O	2%	3%	-8	96% (active)	inactive	inactive	inactive	inactive
c1ccc(-c2[nH]ncc2Nc2ccnc3ccccc23)nc1	98% (active)	36%	1	100% (active)	inactive	inactive	inactive	inactive
COc1cc(NC(=O)C(c2ccc(Cl)cc2)C(C)C)cc(OC)c1OC (stereo not given)	100% (active)	10%	-1	101% (active)	inactive	inactive	inactive	inactive
COc1c(C2CCN(CCCCNC(=O)c3cccc(-c4ccc(C(F)(F)F)cc4)c3)CC2)ccc2c1CCCC2	45%	50% (active)	-4	92% (active)	inactive	inactive	inactive	inactive
O=C1Nc2cccc3c2C1(CCCCN1CCC(c2c(-c4ccc(F)cc4)[nH]c4ccccc24)CC1)CCC3 (stereo not given)	28%	25%	-4	91% (active)	inactive	inactive	inactive	inactive
c1ccc(N2CCN(c3cc(-c4cccnc4)nc(-c4ccncc4)n3)CC2)nc1	22%	22%	-2	99% (active)	inactive	inactive	inactive	inactive
CC(C)(C(=O)Nc1ccc(C2CCC(NCC3CC3)CC2)c(Cl)c1)c1ccc(C(F)(F)F)cc1 (stereo not given)	18%	64% (active)	-1	97% (active)	inactive	inactive	inactive	inactive

Structure (SMILES)	growth inhibition [1]	inhibition [2]	inhibition [3] [%]	growth inhibition [4]	outcome [5]	outcome [6]	outcome [7]	outcome [8]
COc1ccc2nccc([C@@H](O)CN3CCC(NC(=O)c4ccc(-c5ccc(C#N)cc5)cc4)CC3)c2c1	91% (active)	42%	4	101% (active)	inactive	inactive	inactive	inactive
C=CCOC(=O)N1CCC(CNCc2cccc(-c3ccc(-c4nc5ccc(C(F)(F)F)cc5[nH]4)cc3)c2)C1 (stereo not given)	96% (active)	28%	-3	102% (active)	inactive	inactive	inactive	inactive
Cc1[nH]c(C)c(-c2ccc(-c3ccc4c(c3)OCO4)nc2)c(=O)c1Br	96% (active)	-6%	-8	96% (active)	inactive	inactive	inactive	inactive
CN(C)CCOc1ccc2c(=O)cc(CCc3cccc(F)c3F)n(CC(=O)N(C)Cc3ccc(-c4ccc(C(F)(F)F)cc4)cc3)c2c1	60% (active)	33%	2	90% (active)	inactive	inactive	inactive	inactive
c1csc(-c2nc(NCC3CCCO3)ncc2-c2ccsc2)n1 (stereo not given)	83% (active)	-4%	1	89% (active)	inactive	inactive	inactive	inactive
CC(C)(C)c1ccc(CNC(=O)COc2ccc(-c3nnc(-c4cccc([N+](=O)[O-])c4)o3)cc2[N+](=O)[O-])cc1	25%	10%	-7	93% (active)	inactive	inactive	inactive	inactive
Cc1noc(C)c1-c1ccc2c(Nc3ccccc3C(C)(C)C)c(C(=O)NCc3ccc4c(c3)OCO4)cnc2c1	88% (active)	37%	-3	96% (active)	inactive	inactive	inactive	inactive
CS(=O)(=O)c1ccc(CNCc2cccc(-c3cccc(-c4nc5ccc(C(F)(F)F)cc5[nH]4)c3)c2)cc1	96% (active)	5%	2	103% (active)	inactive	inactive	inactive	inactive
COC(=O)[C@@H](NC(=O)[C@H](Cc1ccc(OC)c(OC)c1)Nc1ccc(C#N)c2ccccc12)c1ccc(O)cc1	100% (active)	6%	5	101% (active)	inactive	inactive	inactive	inactive
CCN(CC)CCCNc1ncc2c(-c3ccc(NC(=O)Nc4cc(C(F)(F)F)ccc4F)cc3)nn(C)c2n1	74% (active)	81% (active)	-3	99% (active)	inactive	inactive	inactive	inactive
O=C(NCCc1ccc(Cl)c(Cl)c1)[C@@H]1CCCN1C(=O)c1ccc(O)c(-c2ccc(Cl)c(Cl)c2)c1	99% (active)	-2%	-2	99% (active)	inactive	inactive	inactive	inactive
COc1cc(C(C)C)ccc1C1CCN(CCCCNC(=O)c2ccc(NC(=O)c3ccc(Cl)cc3)cc2)CC1	99% (active)	100% (active)	3	98% (active)	inactive	inactive	inactive	inactive
COc1ccc(-n2ncc(C(=O)N3CCC4(C3)C(=O)N(c3ccccc3)c3ccccc34)c2C)cc1 (stereo not given)	91% (active)	45%	0	88% (active)	inactive	inactive	inactive	inactive
COc1ccc(-c2cc(C(=O)N3CCc4ccccc43)c3ccccc3n2)cc1OC	48%	5%	3	85% (active)	inactive	inactive	inactive	inactive
CC1(C)CNCc2cc(NC(=O)/C=C/c3ccc(Cl)cc3)ccc21	26%	23%	-9	82% (active)	inactive	inactive	inactive	inactive
COc1ccccc1CCNc1nc(C)cc(N[C@@H](Cc2ccccc2)C(=O)NCCCOC(C)C)n1	32%	10%	-1	99% (active)	inactive	inactive	inactive	inactive
N#Cc1cncc(-c2nc3c(N4CCCC(N)C4)cccc3n2CCNCc2ccccc2)c1 (stereo not given)	1%	8%	-1	101% (active)	inactive	inactive	inactive	inactive
